# Screening data as filed in PubChem.
# In the library only some 6% were active in any assay of this set; here they are far more common.
# Tau fluor cs: counter-screen for tau fibril formation inhibitors; tau K18 P301L Alexa594 fluorescence, heparin fibrillization; Potency, µM (top dose mostly 57.7 µM); 280,000 tested, 0.93% active; note: nearly all actives have a fitted effect of over 55% in size
#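 Human tau K18 P301L (15 uM unlabeled, 0.24 uM Alexa 594-labeled) in 100 mM sodium acetate pH 7 with 20 uM heparin, 6 hr at 37 C. ThT 30 uM added, 1 hr ambient; Alexa 594 FP and total fluorescence read at 555/632 nm.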
# PLK1 PBD inh: inhibitors of human PLK1 polo-box domain binding. P53350. Plk1 PBD binding of FITC phosphopeptide, fluorescence polarization. Potency, µM, usual class: inhibitors. 360,000 tested, 2.8% active. AID 720504; note: series mostly up to about 57 µM; nearly all actives have a fitted effect of over 65% in size
# Tau fibril FP: blocks human tau fibril formation measured by polarization. 280,000 tested, 0.39% active. K18 P301L tau heparin fibrillization, Alexa594 FP, 6 h. Potency, µM (series often up to 57.7 µM), actives largely listed as inhibitors; note: nearly all actives have a fitted effect of over 55% in size
#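 Human K18 P301L fragment (15 uM unlabeled plus 0.24 uM Alexa 594-labeled) in 100 mM sodium acetate pH 7 with compound, aggregation induced by 20 uM heparin for 6 hr at 37 C. ThT (30 uM) added for 1 hr, then Alexa 594 FP read.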
# Sfp inh: blocks B. subtilis Sfp PPTase activity | Q9F4F7 | Biochemical Sfp PPTase activity, qHTS | Potency, µM, actives largely listed as inhibitors | 310,000 tested, 3.5% active | AID 1490;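 note: the enzyme is Sfp with the accession as filed and its product quenches rhodamine fluorescence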
#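 Reaction rates are the 30-min fluorescence difference (ex 525, em 598 nm) in wells containing 15 nM Sfp, 5 uM rhodamine-CoA and 12.5 uM BHQ-2-YbbR at pH 7.6 with 10 mM MgCl2.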
# VDR inh: blocks the human vitamin D receptor. P11473. VDR-SRC2-3 peptide fluorescence polarization, 2 h. Potency, µM, hits mostly inhibitors. 400,000 tested, 0.93% active. AID 504847
# Target sequence (P11473 whole entry, looked up): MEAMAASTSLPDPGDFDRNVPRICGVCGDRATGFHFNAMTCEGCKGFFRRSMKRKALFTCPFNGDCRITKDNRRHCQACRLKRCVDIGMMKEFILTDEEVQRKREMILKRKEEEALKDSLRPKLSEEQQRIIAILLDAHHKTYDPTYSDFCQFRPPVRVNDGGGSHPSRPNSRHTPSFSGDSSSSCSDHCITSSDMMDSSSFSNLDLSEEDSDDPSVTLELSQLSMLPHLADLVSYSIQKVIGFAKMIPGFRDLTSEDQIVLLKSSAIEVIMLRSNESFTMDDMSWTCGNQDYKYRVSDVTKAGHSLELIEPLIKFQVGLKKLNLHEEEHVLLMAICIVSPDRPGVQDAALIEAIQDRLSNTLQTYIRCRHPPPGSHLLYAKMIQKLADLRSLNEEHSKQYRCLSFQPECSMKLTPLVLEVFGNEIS
#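 The screen uses fluorescence polarization to detect compounds that interfere with recruitment of the SRC2-3 coactivator peptide to VDR; plates are read after 2 h at room temperature.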
# Tau fibril ThT: inhibitors of human tau fibril formation, thioflavin T binding; P10636; recombinant tau K18 P301L, heparin-induced fibrillization, ThT fluorescence; Potency, µM (doses to about 57.4 µM), hits mostly inhibitors; 270,000 tested, 2.1% active; note: nearly all actives have a fitted effect of over 55% in size
#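 Using a mix of unlabeled (15 uM) and Alexa 594-labeled (0.24 uM) tau K18 P301L, heparin-triggered fibrillization over 6 hr at 37 C was scored by ThT fluorescence.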
# Numbers stand for hits; - = inactive; ? = inconclusive; . = no result shown; ! = not active in a repeat; [ ] = remark or other dose. Calls come from the whole dose curve; as a rule, active = well fitted curve in the direction sought with a large enough effect; inconclusive = small, poorly fitted or top-dose-only effect, or another doubt; inactive = no such curve, though single readings can be large; an effect the other way counts as inactive or inconclusive.
SMILES,Tau fluor cs,PLK1 PBD inh,Tau fibril FP,Sfp inh,VDR inh,Tau fibril ThT
Cn1c(=O)c([N+](=O)[O-])c(Cl)c2ccccc21,-,?,-,-,18µM,?
Cn1cc([N+](=O)[O-])c(C(=O)Nc2ccc3nc(-c4ccccc4)[nH]c3c2)n1,?,-,-,-,-,16µM
CO[C@@H]1COC(=O)[C@@H](C)COC(=O)[C@@H](C)NC(=O)C/C=C\[C@@H]1C,-[11.6 µM],.,-[11.6 µM],-,.,-[11.5 µM]
CNC1(c2nnnn2-c2ccccc2C)CCOC(C)(C)C1 (stereo not drawn),-,15µM,-,-,22µM,-
CCOc1ccc(C(=O)NC(=S)Nc2ccc(N3CCC(C)CC3)cc2)cc1[N+](=O)[O-],?,-,-,-,-,?
COc1cccc(-c2nc(SCC(=O)NC3CCCC3)c(-c3ccccc3)[nH]2)c1,25.1µM[quencher],.,?,.,-,-
Brc1ccc(-c2nc3ncccn3c2NC2CCCCC2)o1,-,21µM,-,-,-,?
O=C(N/N=C/c1ccc(O)c(O)c1)c1ccc(CSc2cccc3cccnc23)cc1,22µM[quencher],-,-,-,-,?
O=C(NCc1ccco1)c1ccc2nccnc2c1,.,-,.,-,-,.
CC(=O)c1cccc(NC(=O)Cn2c(-c3cncs3)nc3ccccc32)c1,-,.,-,.,-,-
COc1ccc2[nH]c3c(=O)n(Cc4ccc(C(=O)N5CCCCCC5)cc4)c(=S)[nH]c3c2c1,-,-,-,-,-,-
Oc1c(Cl)cc(Cl)cc1C=Nc1ccc(N2CCOCC2)cc1,.,-,.,-,44.7µM,.
O=C1c2ccccc2C(=O)c2c(O)c(O)cc(O)c21,14µM[quencher],27µM,?,-,50µM!,5µM
CCOC1=C2[C@H](c3ccccc3Cl)N(S(=O)(=O)c3ccc(C)cc3)C[C@H]2C(C#N)(C#N)C(C#N)(C#N)C1,.,26.7µM,.,.,.,.
Cc1ccc2cc3cc(C(=O)N4CCN(c5ccc(Cl)cc5)CC4)oc3nc2c1,-,.,-,.,-,-
CC(=O)Nc1cc(-c2ccccc2CN(C)C)cn2c(-c3ccc(F)c(Cl)c3)cnc12,.,-,.,.,.,.
Nn1c(C2COc3ccccc3O2)n[nH]c1=S (stereo not drawn),-,17µM,?,7.1µM,?,?
CN(C)/C=C/C(=O)c1ccc(Br)cc1,-,-,-,-,-,-
c1ccc(Nc2c3c(nc4ccccc24)CCC3)cc1,-,-,-,-,-,-
CCN(CC)C(=O)c1sc(N)c(C#N)c1C,-,24µM,-,-,-,-
COc1ccc(NS(=O)(=O)c2ccc3[nH]c4c(c3c2)CCCCC4)cc1,3.5µM[quencher],.,-,.,-,?
O=C(c1ccco1)c1coc2c1cc(O)c1ccccc12,?,29.9µM,-,-,-,3.55µM
COC(=O)[C@@]1(C)[C@H]2C(=O)N(C)C(=O)[C@H]2[C@H]2CN=C(SCC(=O)c3ccccc3)N21,.,24µM,.,.,32µM,.
c1ccc2cc(C3=NCCN3)ncc2c1,-,.,-,-,-,-
Cc1ccc(C(=O)N2CCc3ccccc32)cc1[N+](=O)[O-],.,29.9µM,.,-,-,.
SMILES,Tau fluor cs,PLK1 PBD inh,Tau fibril FP,Sfp inh,VDR inh,Tau fibril ThT
O=C(/C=C/c1ccco1)Nc1cccnc1,-,-,-,25µM,-,-
C/C(N[C@@H]1CSCC1O)=C1/C(=O)CC2[C@@H]1C2(C)C (stereo partly drawn),-,.,-,-,-,?
O=S(=O)(c1ccccc1)N1N=C(c2ccc(Br)cc2)CC1c1ccco1 (stereo not drawn),.,3µM,.,-,?,.
Cc1cc2c(SCC(=O)Nc3ccccc3O)ncnc2s1,.,30µM,.,.,-,.
CCc1nnc(NCC(=O)N2CCc3ccccc32)s1,?,24µM,-,-,-,-
COc1ccc2c(c1)/C(=C\c1cccc(/C=C3/C(=O)Nc4ccc(OC)cc43)n1)C(=O)N2,.,-,.,.,?,.
COc1ccc(-c2nc(CN3CCCC(C(=O)NC4CCCC4)C3)c(C)o2)cc1 (stereo not drawn),-,-,-,-,-,-
